In PubChem BioAssay (NCI):
This is part of a sample that, as a whole, favours compounds with a hit. Of some 79,000 tested, about 15% had one in any assay. A number with no mark means an inactive call. Active and inactive are the calls of the source. Rule as the data show it: active = growth inhibition above about 70%; inactive = the rest.

Columns and labels:
[1] = NCI Yeast Anticancer Drug Screen. Data for the rad50 strain (AID 155);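 also: 0% = growth of vehicle-only cultures of the same strain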; details: S. cerevisiae rad50 strain growth inhibition; at 50.0 µM; hits give high values
Summary of the method: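 DNA repair mutant yeast, compound exposure, growth read-out; inhibition is taken relative to vehicle.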

[2] = NCI Yeast Anticancer Drug Screen. Data for the mec2-1 strain (AID 157); details: S. cerevisiae mec2-1 strain, at 50.0 µM, hits give high values
Summary of the method: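 Vehicle-treated cultures served as reference for growth inhibition of compound-exposed mec2-1 yeast.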

[3] = NCI Yeast Anticancer Drug Screen. Data for the sgs1 mgt1 strain (AID 161);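 also: 0% = growth of cultures given vehicle only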; details: S. cerevisiae sgs1 mgt1 strain, at 50.0 µM, hits give high values
Summary of the method: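 Genetically altered yeast, compound exposure, growth inhibition relative to vehicle.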

[4] = NCI Yeast Anticancer Drug Screen. Data for the cln2 rad14 strain (AID 165);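 also: 0% = growth equal to vehicle treated cultures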; details: S. cerevisiae cln2 rad14 strain, at 50.0 µM, hits give high values
Summary of the method: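 Each compound was tested on cln2 rad14 yeast. Inhibition of growth was calculated against vehicle-exposed controls.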

[5] = NCI Yeast Anticancer Drug Screen. Data for the bub3 strain (AID 167); details: S. cerevisiae bub3 mutant strain, at 50.0 µM, hits give high values
Summary of the method: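 In this screen, a yeast mutant lacking normal mitotic checkpoint function is challenged with compound. Relative growth versus vehicle gives the inhibition value.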

[6] = NCI Yeast Anticancer Drug Screen. Data for the mlh1 rad18 strain (AID 175); details: S. cerevisiae mlh1 rad18 strain growth inhibition; at 50.0 µM; hits give high values
Summary of the method: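 Vehicle-treated cultures served as the reference for growth inhibition in a yeast strain carrying DNA damage repair alterations exposed to each compound.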

| Compound | growth inhibition [1] | growth inhibition [2] | growth inhibition [3] | growth inhibition [4] | growth inhibition [5] | growth inhibition [6] |
| --- | --- | --- | --- | --- | --- | --- |
| COC(=O)CCN1CCN(CCO)CC1C (configuration not stated) | -36.9% | -39.8% | -26.6% | -9.75% | -2% | -32.5% |
| O=C(CSc1nnc(-c2ccc(N=Cc3ccc(Cl)cc3)cc2)o1)Nc1ccc(Cl)cc1 | 3.1% | -41% | -2.25% | -66% | -11.8% | 0% |
| CCN(CC)CCOC(=O)c1ccc(NC(=O)OCCC(C)(C)CCOC(=O)Nc2ccc(C(=O)OCCN(CC)CC)cc2)cc1 | 6.85% | -18.4% | -9.25% | -23.6% | 8.25% | 16.2% |
| N.N.N.N.N.O=C([O-])c1nn[n-]n1.[Cl-].[Co+3] | -0.8% | -1.1% | 7.15% | 23.4% | 3.75% | -7.5% |
| CC(=O)OCc1cccc(O)c1C(=O)CCC=C(C)C | -4.4% | -17.1% | 8.15% | -10.9% | -6.7% | -63.5% |
| NC(=O)c1[nH]c(/N=N/c2nc[nH]c2C(N)=O)nc1N | 24.9% | 21.6% | 9.95% | -17.1% | -4.65% | 16.4% |
| CCCC(=O)OCC(C)(C)COC(=O)CCC | -5.65% | -13.2% | 10.9% | 3.5% | 16% | 6.6% |
| CC1=N/C(=C\c2cccs2)C(=O)O1 | 26.6% | 30.5% | 28.1% | 20.5% | 22.9% | 28.9% |
| CN(C)Cc1ccc(-c2cc3onc(-c4ccccc4)c3c(=O)n2C)cc1 | -22.9% | -13.1% | -29.5% | -8.4% | -28% | 2.5% |
| CCC1=NCCO1 | 5.85% | 0.25% | -2.1% | 4% | 28.1% | -11.7% |
| COC1(OC)C[C@H](C)[C@@]23O[C@]24c2cc(O)c5c(c2N[C@H]3C#C/C=C\C#C[C@]14O)C(=O)c1ccccc1C5=O | 87.7% (active) | 87.2% (active) | 88.8% (active) | 88% (active) | 89.3% (active) | 90.8% (active) |
| O=C(NCCCCNCCCNC(=O)OCc1ccccc1)OCc1ccccc1 | 14.7% | -4.2% | -2.65% | -8.55% | -20.4% | -59.8% |
| O=C(OCc1ccccc1)C1(O)CCCCC1 | -5.6% | -16.2% | -6.25% | -2.7% | -5% | -7.4% |
| COc1ccc(C2SC(N)=Nc3c2c(C)nn3C(=O)c2ccccc2O)cc1 (configuration not stated) | 15.9% | 10.1% | 40.5% | 5.85% | 49.1% | 29.4% |
| NC1=NNC(=O)/C1=C/c1ccccc1 | 16.6% | 5.85% | 0.55% | -17.1% | -10.2% | 22.2% |
| N#Cc1cc2c3ccccc3ncc2c2ccccc12 | 0.95% | 16.4% | -3% | -1.1% | -1.7% | -6% |
| CCC(C)n1c(C)nc2cc(C(F)(F)F)cc(N)c21 (configuration not stated) | 20.7% | 18.4% | 8.4% | -31.2% | 11.6% | 15.2% |
| CN(C)c1ccc2[nH]cc(C(=O)O)c(=O)c2c1 | 4.15% | 6.6% | 10.3% | -1.05% | 28.8% | 7.35% |
| Cn1nnc(/N=C/c2ccccc2)n1 | 5.85% | -8.1% | -6.25% | -19.1% | 4.75% | 11.4% |
| O=C(O)c1cc2c([nH]1)-c1cccnc1C(=O)C2=O | -9.6% | -11.3% | -15.8% | -18.8% | -1.4% | 14.1% |
| COc1ccc(-c2nn(CCO)c(=O)c(C#N)c2-c2ccc(OC)cc2)cc1 | 28.9% | 1.3% | 6.65% | 7.3% | 13.7% | 5.9% |

| Compound | growth inhibition [1] | growth inhibition [2] | growth inhibition [3] | growth inhibition [4] | growth inhibition [5] | growth inhibition [6] |
| --- | --- | --- | --- | --- | --- | --- |
| CN(C(=O)C12C3C4C1C1C2C3C41C(N)=O)C(C)(C)C (configuration not stated) | 9.6% | 7.8% | 4.35% | 25.1% | 18.5% | -6.3% |
| c1ccc2nn(C3CCCCO3)nc2c1 (configuration not stated) | -8.05% | -9.85% | -25.9% | -18.1% | 5.65% | -54.6% |
| CC1N(N2C(=O)CS(=O)(=O)C2C)C(=O)CS1(=O)=O (configuration not stated) | 11.2% | -3.95% | 25.3% | 15.1% | 1.35% | 37% |
| CC(=O)c1cccc(C(=O)O)c1 | -17.4% | 1.95% | -11.7% | -29.7% | -2.35% | -4.3% |
| CC(CO)(CO)N1C(=O)C2C3c4ccccc4C(c4ccccc43)C2C1=O (configuration not stated) | -2% | 1.05% | 1.65% | -3.15% | -3.95% | -28.7% |
| N#Cc1ccc(CCc2ccccc2)cc1 | 1.2% | -3.75% | 18.6% | 10.4% | 2.95% | -2.05% |
| CCOCC(=O)N[C@H]1CCc2cc(OC)c(OC)c(OC)c2-c2ccc(OC)c(=O)cc21 | 9.45% | -32.8% | 22.4% | -2.6% | 9.35% | 4% |
| O=C(O)CNC1CCCC1 | -1.3% | 3.65% | 4.35% | -1.6% | 4.95% | -15.1% |
| CCC1C(=O)OCc2c1cc1n(c2=O)CCC12OCCO2 (configuration not stated) | 0.1% | -15.1% | -36.8% | -17.6% | -23.8% | -15.6% |
| N#CCCNc1ccc2c(c1)Cc1ccccc1-2 | 1.65% | 3.4% | 18.6% | -14.2% | 12.4% | -27.5% |
| COC(=O)NC1=Nc2ccccc2N(C(=O)Oc2ccccc2)S1 | 7.8% | 0.6% | 26.4% | 23.6% | 83.2% (active) | 33.9% |
| CCC1C(C)C=CN1c1nc(N)nc(NS(=O)(=O)c2cc(C)c(Cl)cc2S)n1 (configuration not stated) | -18.2% | 2.5% | 17.7% | -1.9% | 4.3% | 12.2% |
| Cc1nc(C(Cl)(Cl)Cl)nc(C(Cl)(Cl)Cl)n1 | 19.9% | 47% | 27.2% | 9% | 18.4% | 20.4% |
| O=c1[nH]c2ccccc2c(O)c1O | 24.4% | 7.85% | 22.9% | 14.7% | 1% | -5.35% |
| O=C(O)CCc1ccc(-c2ccccc2)[nH]1 | -14.3% | -6.95% | -11.7% | 1.35% | -29.1% | -16.6% |
| O=c1c2n[nH]nc2nc2n1CC(c1ccccc1)S2 (configuration not stated) | -73.7% | -77% | -15.6% | -3.2% | -16.2% | -20.9% |
| O=C(Nc1ccccc1Br)c1ccc(F)cc1 | -0.9% | 3.1% | -11.3% | -18.4% | 14.8% | 14.6% |
| CC1(c2ccncc2)NC(=O)NC1=O (configuration not stated) | 31.9% | -12.6% | 10.3% | 1.4% | -5.8% | 18.6% |
| NC(=O)CC(NC(=O)OCc1ccccc1)C(N)=O (configuration not stated) | 8.6% | 8.4% | -11.2% | -12.4% | 10.8% | -14.6% |
| O=C1CN(CCCO)CC(=O)N2Cc3ccccc3CN12 | -8.95% | 4.55% | -18.7% | -10% | -6.85% | -11.3% |
| O=c1[nH]c2cc(Cl)ccc2nc1/C(=N\O)C(O)c1cccc([N+](=O)[O-])c1 (configuration not stated) | 6.7% | -9.55% | -7.75% | 11.9% | -5.1% | -13.2% |
